# Reference: the supplement of paper PMC12819154, “High-throughput peptide-centric local stability assay extends protein–ligand identification to membrane proteins, tissues and bacteria” (Nature Structural & Molecular Biology, 2025)
# Compound: CN[C@@H]1C[C@H]2O[C@@](C)([C@@H]1OC)n1c3ccccc3c3c4c(c5c6ccccc6n2c5c31)C(=O)NC4 [staurosporine]
# Assay: log2 fold change of tryptic peptide abundance, ligand vs vehicle (limited proteolysis) (log2 ratio); higher = more trypsin-susceptible (destabilized)
# Details: ligand concentration: 20 uM; sample: mouse liver crude lysate; replicate design: treated separately
# Chain of UniProt Q8VDP6 (Q8VDP6 whole entry): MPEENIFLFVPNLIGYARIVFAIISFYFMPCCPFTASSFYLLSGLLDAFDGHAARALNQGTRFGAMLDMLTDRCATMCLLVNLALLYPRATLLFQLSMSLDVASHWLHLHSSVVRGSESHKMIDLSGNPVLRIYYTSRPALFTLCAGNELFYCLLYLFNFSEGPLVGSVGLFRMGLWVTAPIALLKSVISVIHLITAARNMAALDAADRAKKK
# Chain of UniProt P70236 (P70236 whole entry): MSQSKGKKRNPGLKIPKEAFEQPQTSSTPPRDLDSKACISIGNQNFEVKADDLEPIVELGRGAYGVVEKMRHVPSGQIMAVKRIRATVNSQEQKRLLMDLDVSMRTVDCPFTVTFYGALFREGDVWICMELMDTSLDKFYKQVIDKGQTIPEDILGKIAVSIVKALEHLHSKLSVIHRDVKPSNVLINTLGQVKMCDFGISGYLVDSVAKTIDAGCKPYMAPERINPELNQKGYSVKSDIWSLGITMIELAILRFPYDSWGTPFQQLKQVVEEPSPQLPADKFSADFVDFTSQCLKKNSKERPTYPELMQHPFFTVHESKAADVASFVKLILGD
# Chain of UniProt Q9JI10 (Q9JI10 whole entry): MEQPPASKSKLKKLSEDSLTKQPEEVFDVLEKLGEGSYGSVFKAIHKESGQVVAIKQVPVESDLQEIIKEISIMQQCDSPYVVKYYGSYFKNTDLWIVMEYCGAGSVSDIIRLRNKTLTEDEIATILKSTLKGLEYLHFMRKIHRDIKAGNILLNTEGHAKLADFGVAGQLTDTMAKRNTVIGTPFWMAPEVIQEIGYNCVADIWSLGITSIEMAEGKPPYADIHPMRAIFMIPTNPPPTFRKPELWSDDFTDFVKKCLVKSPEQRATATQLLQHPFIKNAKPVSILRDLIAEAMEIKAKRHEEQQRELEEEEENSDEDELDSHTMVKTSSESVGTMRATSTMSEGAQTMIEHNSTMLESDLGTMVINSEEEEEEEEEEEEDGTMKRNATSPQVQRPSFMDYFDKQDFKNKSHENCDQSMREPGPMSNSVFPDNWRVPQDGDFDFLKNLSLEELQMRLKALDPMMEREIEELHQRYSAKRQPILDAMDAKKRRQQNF
# Chain of UniProt Q923T9 (Q923T9 whole entry): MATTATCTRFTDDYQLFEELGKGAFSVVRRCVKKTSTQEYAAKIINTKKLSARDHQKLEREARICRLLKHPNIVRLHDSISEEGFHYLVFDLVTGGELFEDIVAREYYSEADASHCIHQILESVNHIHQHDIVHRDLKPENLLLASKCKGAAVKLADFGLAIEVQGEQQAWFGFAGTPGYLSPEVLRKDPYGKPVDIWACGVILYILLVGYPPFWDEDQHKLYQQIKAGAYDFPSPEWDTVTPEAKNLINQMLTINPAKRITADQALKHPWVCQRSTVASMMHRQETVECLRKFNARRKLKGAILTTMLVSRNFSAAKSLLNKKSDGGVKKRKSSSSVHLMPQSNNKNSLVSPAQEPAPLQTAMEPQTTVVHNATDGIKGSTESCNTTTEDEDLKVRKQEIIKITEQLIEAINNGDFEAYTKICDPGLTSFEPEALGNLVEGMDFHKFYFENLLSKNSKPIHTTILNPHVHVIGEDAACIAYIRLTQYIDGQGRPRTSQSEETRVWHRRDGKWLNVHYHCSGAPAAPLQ
# Chain of UniProt Q8BHC4 (Q8BHC4 whole entry): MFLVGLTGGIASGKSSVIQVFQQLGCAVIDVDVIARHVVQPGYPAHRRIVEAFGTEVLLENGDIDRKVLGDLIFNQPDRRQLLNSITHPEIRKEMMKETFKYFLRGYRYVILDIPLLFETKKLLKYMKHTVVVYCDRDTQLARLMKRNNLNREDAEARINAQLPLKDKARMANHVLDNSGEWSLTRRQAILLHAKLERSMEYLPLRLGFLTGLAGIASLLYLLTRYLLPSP
# Chain of UniProt P24549 (P24549 whole entry): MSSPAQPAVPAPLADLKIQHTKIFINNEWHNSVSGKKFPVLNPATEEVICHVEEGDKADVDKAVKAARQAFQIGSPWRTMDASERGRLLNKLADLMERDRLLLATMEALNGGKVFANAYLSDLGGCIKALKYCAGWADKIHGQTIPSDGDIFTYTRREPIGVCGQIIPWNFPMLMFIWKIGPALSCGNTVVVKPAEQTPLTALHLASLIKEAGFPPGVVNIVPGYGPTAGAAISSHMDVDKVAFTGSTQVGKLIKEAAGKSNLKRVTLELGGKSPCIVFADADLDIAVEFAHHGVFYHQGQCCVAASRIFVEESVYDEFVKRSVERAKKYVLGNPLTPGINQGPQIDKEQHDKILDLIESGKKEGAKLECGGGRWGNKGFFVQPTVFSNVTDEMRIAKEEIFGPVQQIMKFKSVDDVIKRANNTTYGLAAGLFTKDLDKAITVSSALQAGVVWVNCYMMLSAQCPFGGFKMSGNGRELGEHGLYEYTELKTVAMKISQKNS
# Chain of UniProt Q9Z2W1 (Q9Z2W1 whole entry): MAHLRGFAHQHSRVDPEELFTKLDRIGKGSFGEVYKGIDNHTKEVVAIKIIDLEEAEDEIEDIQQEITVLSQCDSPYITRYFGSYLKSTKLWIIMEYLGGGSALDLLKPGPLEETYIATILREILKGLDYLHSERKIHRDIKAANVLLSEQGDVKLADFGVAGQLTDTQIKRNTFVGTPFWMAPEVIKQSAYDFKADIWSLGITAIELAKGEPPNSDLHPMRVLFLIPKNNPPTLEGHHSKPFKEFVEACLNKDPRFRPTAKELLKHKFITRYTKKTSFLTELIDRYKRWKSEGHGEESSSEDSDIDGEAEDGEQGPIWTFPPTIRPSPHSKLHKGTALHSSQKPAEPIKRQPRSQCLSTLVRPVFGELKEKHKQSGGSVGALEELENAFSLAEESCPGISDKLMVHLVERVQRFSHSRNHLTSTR
# Chain of UniProt P97872 (P97872 whole entry): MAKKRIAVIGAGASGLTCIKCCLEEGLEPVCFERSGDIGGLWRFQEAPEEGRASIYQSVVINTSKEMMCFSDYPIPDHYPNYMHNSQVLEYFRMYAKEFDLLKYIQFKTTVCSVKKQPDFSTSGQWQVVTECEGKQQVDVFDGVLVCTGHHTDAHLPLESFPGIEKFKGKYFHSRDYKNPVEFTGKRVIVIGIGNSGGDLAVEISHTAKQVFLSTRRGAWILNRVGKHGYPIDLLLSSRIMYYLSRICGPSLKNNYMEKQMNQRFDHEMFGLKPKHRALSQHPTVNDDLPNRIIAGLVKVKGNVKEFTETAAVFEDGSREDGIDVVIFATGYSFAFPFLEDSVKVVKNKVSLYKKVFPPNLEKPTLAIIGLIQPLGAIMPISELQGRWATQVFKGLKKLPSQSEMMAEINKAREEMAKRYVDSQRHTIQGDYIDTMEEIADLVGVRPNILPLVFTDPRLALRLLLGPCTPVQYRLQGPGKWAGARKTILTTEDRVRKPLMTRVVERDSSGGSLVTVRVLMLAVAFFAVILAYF
# Chain of UniProt Q9CQE7 (Q9CQE7 whole entry): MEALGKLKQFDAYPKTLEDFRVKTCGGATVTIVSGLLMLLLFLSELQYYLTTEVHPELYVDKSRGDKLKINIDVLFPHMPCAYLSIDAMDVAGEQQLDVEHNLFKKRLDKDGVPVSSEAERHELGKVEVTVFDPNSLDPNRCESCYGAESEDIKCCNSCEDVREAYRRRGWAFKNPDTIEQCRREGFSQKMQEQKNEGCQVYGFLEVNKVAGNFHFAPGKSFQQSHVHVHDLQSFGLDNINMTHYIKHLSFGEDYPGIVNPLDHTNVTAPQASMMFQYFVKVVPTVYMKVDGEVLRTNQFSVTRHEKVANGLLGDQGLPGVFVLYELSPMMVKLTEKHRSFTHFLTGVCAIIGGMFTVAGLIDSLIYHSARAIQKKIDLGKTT
# Chain of UniProt Q9CQU3 (Q9CQU3 whole entry): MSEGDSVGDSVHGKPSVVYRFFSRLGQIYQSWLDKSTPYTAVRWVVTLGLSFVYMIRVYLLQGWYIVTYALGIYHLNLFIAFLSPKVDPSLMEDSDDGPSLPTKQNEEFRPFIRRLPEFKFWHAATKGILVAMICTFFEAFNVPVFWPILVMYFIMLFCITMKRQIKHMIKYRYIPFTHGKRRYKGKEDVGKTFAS
# Chain of UniProt Q9DBG5 (Q9DBG5 whole entry): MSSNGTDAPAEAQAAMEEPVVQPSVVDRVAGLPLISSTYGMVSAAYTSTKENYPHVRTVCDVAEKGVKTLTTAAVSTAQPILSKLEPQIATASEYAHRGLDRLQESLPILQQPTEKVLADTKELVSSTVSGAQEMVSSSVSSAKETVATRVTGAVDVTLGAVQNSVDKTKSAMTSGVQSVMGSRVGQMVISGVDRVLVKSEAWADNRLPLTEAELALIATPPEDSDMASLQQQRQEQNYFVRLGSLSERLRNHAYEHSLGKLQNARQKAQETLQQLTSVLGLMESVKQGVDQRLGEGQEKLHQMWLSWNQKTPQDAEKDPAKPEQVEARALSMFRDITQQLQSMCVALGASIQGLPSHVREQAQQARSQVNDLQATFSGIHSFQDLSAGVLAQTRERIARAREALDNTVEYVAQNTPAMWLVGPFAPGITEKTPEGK
# Chain of UniProt A2A974 (A2A974 whole entry): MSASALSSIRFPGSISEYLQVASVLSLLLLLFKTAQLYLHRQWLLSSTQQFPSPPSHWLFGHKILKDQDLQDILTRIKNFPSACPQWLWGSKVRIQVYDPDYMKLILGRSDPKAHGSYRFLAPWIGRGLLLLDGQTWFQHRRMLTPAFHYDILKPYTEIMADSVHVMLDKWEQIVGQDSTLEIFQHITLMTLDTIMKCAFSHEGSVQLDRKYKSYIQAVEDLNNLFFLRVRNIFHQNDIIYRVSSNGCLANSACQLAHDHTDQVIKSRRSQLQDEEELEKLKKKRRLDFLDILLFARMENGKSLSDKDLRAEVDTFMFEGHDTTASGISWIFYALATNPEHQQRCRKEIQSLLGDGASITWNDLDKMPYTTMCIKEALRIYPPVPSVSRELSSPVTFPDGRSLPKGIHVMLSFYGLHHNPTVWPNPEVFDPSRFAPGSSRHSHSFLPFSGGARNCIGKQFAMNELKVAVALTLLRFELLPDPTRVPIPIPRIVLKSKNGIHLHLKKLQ
# Chain of UniProt P09813 (P09813 whole entry): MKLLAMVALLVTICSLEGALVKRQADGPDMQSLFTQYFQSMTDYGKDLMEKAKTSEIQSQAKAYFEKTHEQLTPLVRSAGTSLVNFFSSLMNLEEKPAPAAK
row,Target,log2 fold change
1,"UniProt P70236 (peptide sequence: ADDLEPIVELGR, peptide start residue: 50)",-2.01
2,"UniProt P19253 (peptide sequence: LAHEVGWK, peptide start residue: 141)",0.254
3,"UniProt P27659 (peptide sequence: LLPLRQKK, peptide start residue: 170)",-0.616
4,"UniProt Q9CQU3 (peptide sequence: YIPFTHGK, peptide start residue: 174)",0.278
5,"UniProt Q8N9S3 (peptide sequence: SPAVLEAER, peptide start residue: 231)",0.295
6,"UniProt Q9WUN2 (peptide sequence: VFNNISFLRPVDVQMR, peptide start residue: 39)",-2.34
7,"UniProt P24456 (peptide sequence: RVQQEIDAVIGQVR, peptide start residue: 333)",-0.553
8,"UniProt Q9DBG5 (peptide sequence: VGQMVISGVDR, peptide start residue: 185)",0.534
9,"UniProt Q64261 (peptide sequence: ISAYGALNHPYFQDLER, peptide start residue: 289)",0.478
10,"UniProt O55125 (peptide sequence: NNKEYLEFR, peptide start residue: 144)",0.432
11,"UniProt Q9CYZ2 (peptide sequence: LGEWNEK, peptide start residue: 113)",0.397
12,"UniProt Q9DCN1 (peptide sequence: AIAHQLIK, peptide start residue: 446)",-0.997
13,"UniProt P09813 (peptide sequence: THEQLTPLVR, peptide start residue: 68)",0.46
14,"UniProt O89023 (peptide sequence: VNTEFMK, peptide start residue: 339)",-0.234
15,"UniProt Q9CQE7 (peptide sequence: QFDAYPK, peptide start residue: 9)",0.366
16,"UniProt P97872 (peptide sequence: DSSGGSLVTVR, peptide start residue: 507)",-1.1

row,Target,log2 fold change
1,"UniProt O70293 (peptide sequence: EFCATRPELTR, peptide start residue: 69)",-1.23
2,"UniProt Q8VEB1 (peptide sequence: DLKPENILLDDYGHIR, peptide start residue: 311)",-0.743
3,"UniProt Q6P4S6 (peptide sequence: LIAECQQLKEER, peptide start residue: 329)",-1.43
4,"UniProt Q8VDP6 (peptide sequence: MIDLSGNPVLR, peptide start residue: 122)",0.341
5,"UniProt Q9JI10 (peptide sequence: AGNILLNTEGHAK, peptide start residue: 149)",-3.04
6,"UniProt P24549 (peptide sequence: SVDDVIKR, peptide start residue: 413)",-0.205
7,"UniProt Q9D517 (peptide sequence: GLPPLKYHLLPR, peptide start residue: 196)",0.633
8,"UniProt Q923T9 (peptide sequence: GAILTTMLVSR, peptide start residue: 302)",-0.876
9,"UniProt P42932 (peptide sequence: AIAGTGANVIVTGGK, peptide start residue: 282)",-0.803
10,"UniProt Q5U5V2 (peptide sequence: ENFIWNLK, peptide start residue: 175)",-0.924
11,"UniProt Q8BHC4 (peptide sequence: HVVQPGYPAHR, peptide start residue: 37)",0.384
12,"UniProt O54785 (peptide sequence: GFFGQAIK, peptide start residue: 340)",-0.88
13,"UniProt Q9Z2W1 (peptide sequence: GSFGEVYK, peptide start residue: 29)",-2.09
14,"UniProt Q9EQC1 (peptide sequence: DFYYQGLR, peptide start residue: 204)",-0.862
15,"UniProt A2A974 (peptide sequence: SLSDKDLR, peptide start residue: 303)",0.2
